Hits are enriched below; roughly 7.4% of the tested compounds scored in any of these assays.
SMN2 splice up – enhancers of SMN2 splice variant expression; AID 1458; 210,000 tested, 2.8% active; Potency, µM (series often up to 46.1 µM), without a hit: top-dose activity change, positive = activation, hits mostly activators; HEK293 SMN2-luciferase splicing reporter, luminescence, 30-36 h; further: % of control where 0% means no effect; nearly all actives have a fitted effect of over 55% in size
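qHTS luciferase splicing reporter: luminescence rises when SMN2 exon 7 is included in transfected HEK293 cells. Compound exposure lasted 30-36 h at 37C, with 4.5 mM final sodium butyrate as control, followed by a ONE-Glo read.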
FLuc counter – firefly luciferase modulation, counter-screen for miR-21 project | 360,000 tested, 6.9% active | Potency, µM (titrated, usually from 57.5 µM), without a hit: at the top dose activity change, negative = inhibition, usual class: inhibitors | P08659 | AID 588342 | purified FLuc, Km substrates, luminescence inhibition;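 further: plate controls were vehicle for no effect and reference inhibitor for full effect; nearly all actives have a fitted effect of over 55% in size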
Target sequence (P08659 whole entry, looked up): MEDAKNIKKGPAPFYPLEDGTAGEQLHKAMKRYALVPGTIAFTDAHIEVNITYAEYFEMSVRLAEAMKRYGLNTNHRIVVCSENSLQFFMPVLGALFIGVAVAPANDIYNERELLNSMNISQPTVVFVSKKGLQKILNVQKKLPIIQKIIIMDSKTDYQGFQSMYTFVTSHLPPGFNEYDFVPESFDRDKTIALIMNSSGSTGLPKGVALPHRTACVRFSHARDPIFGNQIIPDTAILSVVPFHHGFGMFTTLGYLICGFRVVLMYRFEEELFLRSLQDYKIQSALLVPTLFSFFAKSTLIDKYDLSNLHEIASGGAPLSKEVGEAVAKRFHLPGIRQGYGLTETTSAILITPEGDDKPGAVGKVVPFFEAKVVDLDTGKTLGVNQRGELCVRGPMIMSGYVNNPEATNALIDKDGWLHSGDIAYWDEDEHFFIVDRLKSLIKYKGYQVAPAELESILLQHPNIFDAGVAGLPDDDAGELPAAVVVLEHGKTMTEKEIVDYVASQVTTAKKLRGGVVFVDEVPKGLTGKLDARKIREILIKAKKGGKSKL
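Purified P. pyralis luciferase (10nM final) with 10uM D-luciferin and 10uM ATP (Km levels) in 50mM Tris acetate pH 7.5, 10mM Mg acetate, 0.01% Tween-20, 0.05% BSA; qHTS 6-point titration, ~60 µM downward; luminescence read.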
Luc counter – blocks Kinase-Glo luciferase, a counter-screen artifact. Q27757. Kinase-Glo luciferase, ATP luminescence, 8 min. Potency, µM (top dose mostly 38.3 µM), for the others: at the top dose activity change, negative = inhibition, most hits filed as inhibitors. 200,000 tested, 0.28% active. AID 1379; further: on the % scale 0 is the no-effect control and ±100 the full control effect; nearly all actives have a fitted effect of over 60% in size
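Substrate mix (final 50 mM imidazole pH 7.2, 50 mM KCl, 7 mM MgCl2, 10 uM ATP, 0.01% Tween 20, 0.05% BSA) plus pin-tool compound, then Kinase-Glo detection mix; 8 min ambient, luminescence read.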
Rab9 promoter act – Rab9 promoter activation; Huh7 Rab9 promoter-luciferase reporter, luminescence, 24 h; Potency, µM (top dose mostly 9.22 µM), inactives show at the highest dose activation, negative = inhibition, actives largely listed as activators; 320,000 tested, 2.8% active; AID 485297; further: % of control where 0% means no effect; nearly all actives have a fitted effect of over 60% in size
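Stable Rab9-luc Huh7, 1500 cells/well, 2 h settle; cmpd in DMSO, 24 h, 37 °C/5% CO2; luciferase reagent 10 min RT; luminescence.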
ELG1 genotox – genotoxicity induction in ELG1-luciferase HEK293T cells | HEK293T ELG1-luciferase reporter, luminescence, 16 h | Potency, µM (series often up to 46 µM), inactives show at the highest dose activity change, positive = activation, usual class: activators | 330,000 tested, 1.3% active | AID 504466; further: % of control where 0% means no effect; nearly all actives have a fitted effect of over 60% in size
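Quantitative HTS format in 1536-well plates. HEK293T ELG1-luciferase reporter cells receive test compound and are incubated 16 hr at 37 °C, 5% CO2; ONE-Glo added, 30 min room temperature, then luminescence read.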
NPC1 promoter act – NPC1 promoter activation | Huh7 NPC1 promoter luciferase reporter, 24 h | Potency, µM (titrated, usually from 9.22 µM), inactives show at the top dose activation, usual class: activators | 320,000 tested, 2.4% active; further: % of control where 0% means no effect; nearly all actives have a fitted effect of over 60% in size
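Cells: Huh7 expressing luciferase under the NPC1 promoter, 1500/well. Seeded 2 h, compound added, incubated 24 h at 37 °C. Luciferase reagent, 10 min ambient, then luminescence.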
The depositor's hits bear a star; ? = inconclusive; nt = no result shown; [ ] = remark or other dose. The call rests on the fitted dose curve; in most records, active means well fitted curve in the direction sought with a large enough effect; inconclusive means small, poorly fitted or top-dose-only effect, or another doubt; inactive means no such curve, though single readings can be large; an effect the other way counts as inactive or inconclusive. Potency means the concentration at half of the fitted maximal effect.

SMILES	SMN2 splice up	FLuc counter	Luc counter	Rab9 promoter act	ELG1 genotox	NPC1 promoter act
O=C(c1ccccn1)N1CCCC(N2CCN(c3ccccc3)CC2)C1 (configuration not stated)	nt	-1%	nt	0%	1%	2%
CC(=O)Nc1ccc(NC(=O)CSc2ccc(-c3ccc4c(c3)OCO4)nn2)cc1	?	-19%	-18%	24%	?	26%
O=C(NCc1cccs1)Nc1ccc(Cl)cc1	10µM*	?	-1%	?	11%	?
C/C(NC(=O)c1ccccc1F)=C1\C(=O)C[C@@H]2[C@H]1C2(C)C	nt	15µM*	nt	?	?	?
CCc1ccc(NC(=O)CSc2ccc3nnc(CCNS(=O)(=O)c4ccc(OC)cc4)n3n2)cc1	nt	-9%	nt	nt	nt	nt
COc1ccc(/C=C2\CCc3ccccc3C2=O)cc1OC	-25%	5.4µM*	-6%	4%	17%	2%
O=C(NCc1ccc(F)cc1)c1cc(-c2ccc(Cl)cc2)n[nH]1	nt	-8%	nt	nt	nt	nt
Oc1ccc(N=Cc2ccc(-c3cccs3)s2)cc1	-34%	8.5µM*	-2%	-1%	0%	-4%
Cc1cc(C(=O)CSc2nnnn2C)c(C)n1CCc1ccc(F)cc1	-5%	8%	2%	4%	8%	-11%
C=CCn1c(=NC(=O)c2ccccc2[N+](=O)[O-])sc2cc(S(C)(=O)=O)ccc21	-41%	4%	-3%	11%	-6%	6%
CCN1C(=O)/C(=C/C=C2\C=CN(CC)c3ccccc32)SC1=S	9%	?	-26%	3.2µM*	?	?
CN1CCc2nc(NC(=O)c3cccc(OC(F)F)c3)sc2C1	16%	11µM*	-1%	22%	?	24%
COc1cccc(CNC(=O)CN(c2ccc(C(C)C)cc2)S(=O)(=O)c2c(C)noc2C)c1	1%	-1%	nt	2%	-3%	-1%
COc1ccc(C)c2sc(=NC(=O)C(C)C)n(C)c12	-16%	-1%	2%	2%	2%	6%
COc1ccc(C(=O)NCc2nnc(SCC(=O)Nc3ccccc3OC)n2C)cc1	6%	15µM*	0%	-6%	2%	-4%
Cn1cccc1/C=C1\CCC/C(=C\c2cccn2C)C1=O	?	6µM*	-2%	0.89µM*	1.8µM*	1.3µM*
CCc1ccc2oc(-c3cc(NC(=O)c4cccnc4)cc(C)c3O)nc2c1	12%	0.85µM*	nt	nt	nt	nt
COc1cccc(NC(=O)CCC(=O)Nc2ccc3nc(N4CCOCC4)cc(C)c3c2)c1	nt	6µM*	nt	2.5µM*	13%	?
O=C(Cn1cnc2c(NC(=O)OCc3ccccc3)ncnc21)NCCN1CCOCC1	nt	-15%	nt	-5%	-1%	0%
O=C(c1ccccc1)n1nc(-c2ccc(Cl)cc2)nc1NCc1ccco1	?	2%	nt	nt	nt	nt
CCOC(=O)c1ccc(NC(=O)Cc2ccc(-n3c(CC)nc4cccnc43)cc2)cc1	nt	-12%	nt	nt	nt	nt
Clc1cccc(/C=N/Nc2nc(Cl)nc3ccccc23)c1	22µM*	4.8µM*	0%	4µM*	?	2.8µM*
NC(=NCCc1ccccc1)NS(=O)(=O)c1ccccc1F	nt	4%	nt	-7%	-1%	-9%
O=C(C[C@H]1C/C=C\CC[C@@H](Cc2ccc(F)cc2)C(=O)OCCNC1=O)NCCO	nt	nt	nt	nt	-1%	nt
Cc1ccc(CNC(=O)c2ccc(Cn3cc(-c4ccc(C)cc4)nc3-c3ccncc3)cc2)cc1	nt	11µM*	nt	2.8µM*	?	?
SMILES	SMN2 splice up	FLuc counter	Luc counter	Rab9 promoter act	ELG1 genotox	NPC1 promoter act
Cc1ccc2oc3nc(C)c(C(=O)Nc4cccc(C(F)(F)F)c4)cc3c(=O)c2c1	2%	?	-6%	9%	4%	-3%
CN(C)c1ccc(/C=C2\C(=O)Nc3ccccc32)cc1	3.2µM*	nt	-14%	3.7µM*	nt	1.5µM*
CS(=O)(=O)c1cnc2c(S(=O)(=O)c3ccccc3)cnn2c1N	8%	-1%	4%	-1%	0%	-1%
C/C(=N\NC(=O)c1cc(O)ccc1O)c1cccc(NC(=O)c2ccc(Cl)cc2)c1	nt	1.1µM*	nt	14%	3%	?
Cc1cccc(NC(=O)C(=O)N/N=C/c2ccncc2)c1	10%	-10%	-5%	-2%	2%	-2%
COc1ccc(C(=O)CCNc2ccc3c(c2)OCCO3)cc1	10%	13µM*	5%	24%	-4%	?
CC(=O)Oc1cccc(C)c1	nt	nt	1%[39.9 µM]	nt	nt	nt
C/C(NC(=O)c1cccc(F)c1)=C1/C(=O)C[C@@H]2[C@H]1C2(C)C	6%	11µM*	0%	25%	?	25%
CCc1ccc(C(=O)COC(=O)C(NC(=O)C2CCC(C)CC2)C(C)C)cc1 (configuration not stated)	-6%	1.7µM*	nt	nt	nt	nt
Cc1ccc(NC(=O)CSc2nc3nccnc3c(=O)n2CCc2c[nH]c3ccccc23)c(C)c1	nt	0%	nt	nt	nt	nt
CCOc1ccc(C2c3c(oc4ccc(C)cc4c3=O)C(=O)N2Cc2ccc3c(c2)OCO3)cc1OC (configuration not stated)	2%	2%	nt	nt	nt	nt
C/C(=C\C(=O)c1ccccc1)Nc1ccc(O)cc1	nt	4.8µM*	21%	3.5µM*	6.5µM*	2.5µM*
C[C@@]12CC(=O)[C@@H]3[C@@H](CCC4=CC(=O)CC[C@]43C)[C@@H]1CC=C2CC(=O)O	-11%[9.22 µM]	nt	-6%[7.66 µM]	nt	nt	nt
O=C(Nc1cccnc1)c1ccc(COc2ccccc2Cl)o1	-30%	?	-2%	0%	1%	0%
C/C(=N\NC(=O)c1ccccn1)c1ccc(C(=O)O)s1	3%	?	14µM*	-2%	?	-3%
c1ccc(Nc2nc(-c3ccccn3)cs2)cc1	13µM*	3.8µM*	-3%	nt	nt	nt
CNC(=S)N/N=C/c1cccc(OCc2ccccc2F)c1	1%	4.8µM*	-13%	18%	?	13%
Cc1ccc(N2C(=O)CC2(C#N)c2ccc(OCc3ccccc3)cc2)cc1 (configuration not stated)	-6%	6%	1%	-5%	-3%	0%
Cc1ccccc1NC(=O)CSc1nnc(-c2ccccn2)o1	nt	-4%	nt	?	8%	29%
COc1ccccc1N=NC1C(=O)N(C(N)=S)N=C1C (configuration not stated)	nt	?	nt	1%	-5%	-1%
CCCCc1nnc(NC(=O)CC(=O)Nc2ccccc2C(=O)O)s1	-13%	17µM*	0%	-1%	2%	10%
